For 7 sequences, binding signal results are on record in publication PMC7862700, “An all-to-all approach to the identification of sequence-specific readers for epigenetic DNA modifications on cytosine”.

Holding throughout (assay): DAPPL (digital affinity profiling via proximity ligation, sequencing); 10 mM Tris-HCl pH 7.5, 50 mM NaCl, 1 mM DTT, 4% glycerol, room temperature, 30 min; GST-TFs on glutathione beads, 16-mer random dsDNA library, 0.1% formaldehyde crosslink after washing; high values mean tight binding
Conditions in all cases: protein: recombinant; tags: N-terminal GST; dsDNA, one strand shown

The target of one assay is T1, ERF (Homo sapiens, UniProt P50548 1-548).
T1 sequence: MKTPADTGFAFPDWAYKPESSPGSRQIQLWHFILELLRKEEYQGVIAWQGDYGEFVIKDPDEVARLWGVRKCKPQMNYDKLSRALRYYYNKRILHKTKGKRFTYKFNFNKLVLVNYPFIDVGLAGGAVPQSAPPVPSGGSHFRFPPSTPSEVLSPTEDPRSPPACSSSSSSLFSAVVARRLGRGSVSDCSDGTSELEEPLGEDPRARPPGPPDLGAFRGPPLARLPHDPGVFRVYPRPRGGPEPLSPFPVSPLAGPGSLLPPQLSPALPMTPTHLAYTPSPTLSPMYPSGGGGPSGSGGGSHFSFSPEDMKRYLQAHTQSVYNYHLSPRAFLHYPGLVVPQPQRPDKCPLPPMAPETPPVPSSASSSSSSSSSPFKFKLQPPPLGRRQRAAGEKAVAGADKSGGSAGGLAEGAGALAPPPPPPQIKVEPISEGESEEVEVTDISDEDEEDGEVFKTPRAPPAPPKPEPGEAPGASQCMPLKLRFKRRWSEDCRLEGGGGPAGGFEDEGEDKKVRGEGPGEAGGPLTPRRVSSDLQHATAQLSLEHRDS
Put shortly: (§1)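 Human transcription factors carrying a GST fusion were produced in yeast, bound to glutathione beads, tagged with DNA barcodes and pooled together with a tag-only sample. Each pool was held with 200 nmole of a random double-stranded 16-mer DNA library in Tris/NaCl/DTT/glycerol buffer for 30 min at room temperature, then washed, crosslinked in 0.1% formaldehyde, proximity-ligated with BsaI/T4 ligase (1 h, 37 °C), PCR-amplified and sequenced on an Illumina NextSeq500. Binding signal is the read frequency of each hexamer for a given factor divided by its frequency in the tag-only sample.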

The next assay deals with T2, ETV3L (Homo sapiens, UniProt Q6ZN32 1-361).
T2 sequence: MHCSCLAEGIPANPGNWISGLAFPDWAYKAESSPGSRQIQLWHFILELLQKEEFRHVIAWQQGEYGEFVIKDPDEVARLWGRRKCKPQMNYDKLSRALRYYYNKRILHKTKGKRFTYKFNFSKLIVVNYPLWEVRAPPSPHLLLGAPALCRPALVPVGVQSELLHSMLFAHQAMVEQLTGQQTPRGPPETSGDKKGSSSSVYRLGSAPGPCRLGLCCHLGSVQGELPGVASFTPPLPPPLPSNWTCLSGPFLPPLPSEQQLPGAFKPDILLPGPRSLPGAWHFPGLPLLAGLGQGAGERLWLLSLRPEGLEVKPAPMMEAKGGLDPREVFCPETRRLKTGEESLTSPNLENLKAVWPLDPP
In a few lines:
as §1

Another assay concerns the target T3, ETS2 (Homo sapiens, UniProt P15036 1-469).
T3 sequence: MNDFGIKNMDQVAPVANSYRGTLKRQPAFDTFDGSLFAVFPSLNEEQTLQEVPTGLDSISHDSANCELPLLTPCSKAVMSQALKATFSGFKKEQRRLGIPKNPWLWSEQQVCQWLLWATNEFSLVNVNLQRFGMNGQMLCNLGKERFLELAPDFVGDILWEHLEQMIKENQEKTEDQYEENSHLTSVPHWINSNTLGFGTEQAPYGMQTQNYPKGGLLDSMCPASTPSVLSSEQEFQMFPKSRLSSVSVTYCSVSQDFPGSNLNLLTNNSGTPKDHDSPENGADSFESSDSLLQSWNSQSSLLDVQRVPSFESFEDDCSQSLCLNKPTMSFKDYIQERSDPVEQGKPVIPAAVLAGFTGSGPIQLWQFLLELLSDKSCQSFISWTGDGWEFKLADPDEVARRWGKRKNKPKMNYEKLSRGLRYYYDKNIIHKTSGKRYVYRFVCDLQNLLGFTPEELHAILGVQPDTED
Put shortly: as §1

In the next assay the target is T4, SPDEF (Homo sapiens, UniProt O95238 1-335).
T4 sequence: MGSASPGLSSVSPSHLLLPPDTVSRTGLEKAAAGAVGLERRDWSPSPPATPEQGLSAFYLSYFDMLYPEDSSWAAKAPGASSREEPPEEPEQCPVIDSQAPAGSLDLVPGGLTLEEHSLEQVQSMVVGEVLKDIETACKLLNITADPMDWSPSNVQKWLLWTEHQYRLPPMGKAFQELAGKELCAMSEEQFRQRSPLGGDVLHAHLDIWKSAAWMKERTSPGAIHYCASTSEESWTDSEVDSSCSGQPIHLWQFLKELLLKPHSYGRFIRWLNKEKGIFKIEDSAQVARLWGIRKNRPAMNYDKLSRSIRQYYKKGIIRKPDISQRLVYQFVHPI
Put shortly:
as §1

The next assay has as its target T5, ETV7 (Homo sapiens, UniProt Q9Y603 1-341).
T5 sequence: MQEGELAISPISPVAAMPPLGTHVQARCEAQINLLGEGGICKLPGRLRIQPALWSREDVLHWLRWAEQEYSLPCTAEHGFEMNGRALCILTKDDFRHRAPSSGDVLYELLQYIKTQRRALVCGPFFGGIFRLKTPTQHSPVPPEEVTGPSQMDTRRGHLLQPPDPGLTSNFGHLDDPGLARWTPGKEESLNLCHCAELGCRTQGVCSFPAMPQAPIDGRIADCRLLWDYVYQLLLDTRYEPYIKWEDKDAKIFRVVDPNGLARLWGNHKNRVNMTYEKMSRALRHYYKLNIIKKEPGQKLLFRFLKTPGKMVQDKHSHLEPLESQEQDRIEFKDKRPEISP
In a few lines: as §1

The target in the next assay is T6, ELF5 (Homo sapiens, UniProt Q9UKW6-2 1-255).
T6 sequence: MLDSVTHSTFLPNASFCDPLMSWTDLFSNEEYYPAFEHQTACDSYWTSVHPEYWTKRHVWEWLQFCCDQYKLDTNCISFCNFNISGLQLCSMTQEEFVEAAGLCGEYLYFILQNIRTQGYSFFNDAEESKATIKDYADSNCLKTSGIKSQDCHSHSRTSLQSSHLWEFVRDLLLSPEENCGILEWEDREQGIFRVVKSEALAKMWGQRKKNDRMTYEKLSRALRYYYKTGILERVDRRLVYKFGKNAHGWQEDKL
Put shortly:
as §1

The next assay deals with T7, ETV3 (Homo sapiens, UniProt P41162-2 1-143).
T7 sequence: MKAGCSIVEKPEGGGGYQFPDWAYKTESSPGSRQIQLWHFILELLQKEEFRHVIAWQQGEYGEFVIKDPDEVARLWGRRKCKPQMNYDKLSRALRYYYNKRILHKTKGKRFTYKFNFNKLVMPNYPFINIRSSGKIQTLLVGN
Put shortly:
as §1

Another assay has as its target ETV6 (Homo sapiens, UniProt P41212 1-452). Put shortly: as §1

ETV6, sequence (P41212 whole entry): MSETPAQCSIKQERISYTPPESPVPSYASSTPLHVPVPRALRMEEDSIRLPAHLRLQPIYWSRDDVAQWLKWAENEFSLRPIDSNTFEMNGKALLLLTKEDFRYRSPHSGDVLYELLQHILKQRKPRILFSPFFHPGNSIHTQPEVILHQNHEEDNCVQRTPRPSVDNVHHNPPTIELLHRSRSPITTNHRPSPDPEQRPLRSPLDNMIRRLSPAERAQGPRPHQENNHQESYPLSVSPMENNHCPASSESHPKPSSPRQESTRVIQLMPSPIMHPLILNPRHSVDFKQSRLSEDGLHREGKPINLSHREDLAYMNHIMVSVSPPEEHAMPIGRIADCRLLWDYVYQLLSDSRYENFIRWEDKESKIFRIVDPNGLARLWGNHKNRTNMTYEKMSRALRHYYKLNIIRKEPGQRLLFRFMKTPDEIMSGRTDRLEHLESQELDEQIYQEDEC

Turning to CCCATA, the binding signal was 1.19 fold enrichment (6-mer frequency, TF over GST control) with ERF; 1.34 fold enrichment (6-mer frequency, TF over GST control) with ETV3L; 1.29 fold enrichment (6-mer frequency, TF over GST control) in the assay with ETS2; 1.19 fold enrichment (6-mer frequency, TF over GST control) with SPDEF; 1.19 fold enrichment (6-mer frequency, TF over GST control) with ETV7; 1.25 fold enrichment (6-mer frequency, TF over GST control) in the assay with ELF5. The binding signal is 1.21 fold enrichment (6-mer frequency, TF over GST control) in the assay with ETV3 and 1.31 fold enrichment (6-mer frequency, TF over GST control) with ETV6.

On to CTGTAT, for which the binding signal in the assay with ERF was 1.29 fold enrichment (6-mer frequency, TF over GST control); in the assay with ETV3L it was 1.24 fold enrichment (6-mer frequency, TF over GST control); in the assay with ETS2, 1.22 fold enrichment (6-mer frequency, TF over GST control); in the assay with SPDEF it was 1.44 fold enrichment (6-mer frequency, TF over GST control); with ETV7 it was 1.25 fold enrichment (6-mer frequency, TF over GST control); in the assay with ELF5, 1.34 fold enrichment (6-mer frequency, TF over GST control). Further, the binding signal with ETV3 was 1.32 fold enrichment (6-mer frequency, TF over GST control); with ETV6 it was 1.31 fold enrichment (6-mer frequency, TF over GST control).

Consider CCGAAC, for which the binding signal was 1.23 fold enrichment (6-mer frequency, TF over GST control) with ERF; 1.27 fold enrichment (6-mer frequency, TF over GST control) in the assay with ETV3L; 1.26 fold enrichment (6-mer frequency, TF over GST control) in the assay with ETS2; 1.28 fold enrichment (6-mer frequency, TF over GST control) in the assay with SPDEF; 1.14 fold enrichment (6-mer frequency, TF over GST control) with ETV7; 1.21 fold enrichment (6-mer frequency, TF over GST control) with ELF5. The binding signal with ETV3 is 1.18 fold enrichment (6-mer frequency, TF over GST control); with ETV6, 1.28 fold enrichment (6-mer frequency, TF over GST control).

Regarding TGCTAT, the binding signal with ERF is 1.33 fold enrichment (6-mer frequency, TF over GST control); in the assay with ETV3L, 1.4 fold enrichment (6-mer frequency, TF over GST control); with ETS2, 1.52 fold enrichment (6-mer frequency, TF over GST control); with SPDEF, 1.48 fold enrichment (6-mer frequency, TF over GST control); with ETV7, 1.43 fold enrichment (6-mer frequency, TF over GST control); with ELF5 it was 1.33 fold enrichment (6-mer frequency, TF over GST control). Besides, the binding signal was 1.45 fold enrichment (6-mer frequency, TF over GST control) with ETV3 and 1.38 fold enrichment (6-mer frequency, TF over GST control) with ETV6.

In the case of TAACCT, the binding signal was 1.35 fold enrichment (6-mer frequency, TF over GST control) in the assay with ERF; 1.28 fold enrichment (6-mer frequency, TF over GST control) in the assay with ETV3L; 1.31 fold enrichment (6-mer frequency, TF over GST control) in the assay with ETS2; 1.23 fold enrichment (6-mer frequency, TF over GST control) with SPDEF; 1.26 fold enrichment (6-mer frequency, TF over GST control) with ETV7; 1.29 fold enrichment (6-mer frequency, TF over GST control) with ELF5. Further, the binding signal in the assay with ETV3 is 1.31 fold enrichment (6-mer frequency, TF over GST control); with ETV6, 1.23 fold enrichment (6-mer frequency, TF over GST control).

With CGTTCG, the binding signal in the assay with ERF is 1.52 fold enrichment (6-mer frequency, TF over GST control); with ETV3L it was 1.16 fold enrichment (6-mer frequency, TF over GST control); with ETS2 it was 1.25 fold enrichment (6-mer frequency, TF over GST control); with SPDEF, 1.04 fold enrichment (6-mer frequency, TF over GST control); with ETV7 it was 1.24 fold enrichment (6-mer frequency, TF over GST control); in the assay with ELF5 it was 1.26 fold enrichment (6-mer frequency, TF over GST control). Besides, the binding signal is 1.19 fold enrichment (6-mer frequency, TF over GST control) in the assay with ETV3 and 1.29 fold enrichment (6-mer frequency, TF over GST control) in the assay with ETV6.

As to TTTTGC, the binding signal with ERF is 1.53 fold enrichment (6-mer frequency, TF over GST control); with ETV3L it was 1.35 fold enrichment (6-mer frequency, TF over GST control); with ETS2, 1.31 fold enrichment (6-mer frequency, TF over GST control); with SPDEF it was 1.35 fold enrichment (6-mer frequency, TF over GST control); with ETV7 it was 1.36 fold enrichment (6-mer frequency, TF over GST control); with ELF5 it was 1.27 fold enrichment (6-mer frequency, TF over GST control). Also, the binding signal with ETV3 is 1.15 fold enrichment (6-mer frequency, TF over GST control); with ETV6 it was 1.49 fold enrichment (6-mer frequency, TF over GST control).
